This is part of a sample that, as a whole, favours compounds with a hit. Of some 83,000 tested, about 20% had one in any assay.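 The endpoint reported here, percent growth, reads 100 for growth as untreated, 0 for no net growth and -100 for all cells dead.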 Unmarked numbers belong to inactive results. Activity calls are given as the source filed them. The calls were made as follows: active = growth percent below 10; inactive = the rest.

The text below walks through data of PubChem BioAssay (NCI).

Test systems include SR leukemia; RPMI-8226 leukemia; OVCAR-8 ovarian; OVCAR-5 ovarian; OVCAR-4 ovarian; SK-OV-3 ovarian; IGROV1 ovarian; OVCAR-3 ovarian; HS 578T breast; NCI/ADR-RES ovarian; T-47D breast; BT-549 breast; MDA-MB-435 melanoma; SW-620 colon; MCF7 breast; HCT-116 colon; HCC-2998 colon; KM12 colon.
Test in all cases: NCI-60 one-dose screen, 48 h (100 = growth as untreated, 0 = no growth, -100 = all killed)
What all share (conditions): 10 µM unless noted

`C=C1C(=O)O[C@H]2[C@H]1CC/C(CNC(=O)/C=C/c1cc(OC)c(OC)c(OC)c1)=C\CC[C@@]1(C)O[C@@H]21`: the growth with SR leukemia is -13.8% (active); in the assay with RPMI-8226 leukemia, -5.59% (active); in the assay with OVCAR-8 ovarian it was 5.04% (active); with OVCAR-5 ovarian, 15.9%; in the assay with OVCAR-4 ovarian, 14.7%; in the assay with SK-OV-3 ovarian, 64.6%. In addition, the growth is 17.8% in the assay with IGROV1 ovarian; -57.5% (active) in the assay with OVCAR-3 ovarian; 24.2% in the assay with HS 578T breast; 76.7% in the assay on NCI/ADR-RES ovarian; -65% (active) in the assay on T-47D breast; -17.8% (active) in the assay on BT-549 breast. Moreover, the growth in the assay with MDA-MB-435 melanoma is -60.3% (active); in the assay on SW-620 colon, -21.6% (active); in the assay on MCF7 breast it was -8.09% (active); in the assay on HCT-116 colon, -65.6% (active); in the assay on HCC-2998 colon, -79% (active); with KM12 colon it was 38.8%.

As for `CCN(CC)CCCNC(=O)c1c2c(n3ccccc13)C(=O)c1ncccc1C2=O`, the growth was -22.6% (active) in the assay with SR leukemia; -23.8% (active) in the assay on RPMI-8226 leukemia; -56.1% (active) with OVCAR-8 ovarian; -8.93% (active) with OVCAR-5 ovarian; -83.4% (active) in the assay on OVCAR-4 ovarian; -41.4% (active) in the assay with SK-OV-3 ovarian. Besides, the growth in the assay on IGROV1 ovarian was -40.3% (active); in the assay on OVCAR-3 ovarian, -39.5% (active); in the assay with HS 578T breast it was 37.5%; in the assay with NCI/ADR-RES ovarian it was 3.02% (active); in the assay on T-47D breast, -64.4% (active); with BT-549 breast, -6.67% (active). The growth was -58.7% (active) with MDA-MB-435 melanoma; -47% (active) with SW-620 colon; -52.9% (active) in the assay on MCF7 breast; -70.5% (active) in the assay with HCT-116 colon; -72.5% (active) in the assay with HCC-2998 colon; -13.2% (active) in the assay with KM12 colon.

Turning to `Oc1ccc(Cc2ccc(O)c3ncccc23)c2cccnc12`, the growth with SR leukemia was 9.74% (active); in the assay with RPMI-8226 leukemia, 8.21% (active); in the assay with OVCAR-8 ovarian it was 12.6%; in the assay with OVCAR-5 ovarian, 21.6%; in the assay with OVCAR-4 ovarian, 14.2%; with SK-OV-3 ovarian it was -17.2% (active). The growth with IGROV1 ovarian is 7.8% (active); in the assay with OVCAR-3 ovarian it was 14.1%; in the assay on HS 578T breast, 36.6%; in the assay on NCI/ADR-RES ovarian, 20.2%; in the assay with T-47D breast it was -3.14% (active); in the assay with BT-549 breast, 29.4%. Further, the growth in the assay with MDA-MB-435 melanoma is 12.6%; in the assay on SW-620 colon, 16.7%; in the assay with MCF7 breast, 3.18% (active); in the assay with HCT-116 colon, 15.2%; in the assay with HCC-2998 colon, 19.2%; with KM12 colon, 15.8%.

Consider `C#CCOc1ccc(C2=NN(C)C3N=C(Cl)c4ncn(C)c4N23)cc1OCC#C` (stereo not given), for which the growth was 91% in the assay on SR leukemia; 92.4% with RPMI-8226 leukemia; 93.1% in the assay on OVCAR-8 ovarian; 82.6% with OVCAR-5 ovarian; 102% in the assay with OVCAR-4 ovarian; 101% in the assay on SK-OV-3 ovarian. The growth with IGROV1 ovarian was 102%; in the assay on OVCAR-3 ovarian, 118%; with HS 578T breast it was 99.9%; in the assay on NCI/ADR-RES ovarian, 88.4%; with T-47D breast, 77.4%; in the assay with BT-549 breast, 99.6%. Further, the growth with MDA-MB-435 melanoma was 108%; in the assay with SW-620 colon, 93.6%; with MCF7 breast it was 98.5%; with HCT-116 colon it was 93.3%; with HCC-2998 colon, 104%; in the assay with KM12 colon, 102%.

With `N#Cc1c(-c2ccc(F)cc2)cc(-c2cccc(Cl)c2)[nH]c1=O`, the growth with SR leukemia is 113%; with RPMI-8226 leukemia, 42.1%; in the assay with OVCAR-8 ovarian, 53.4%; in the assay with OVCAR-5 ovarian, 112%; in the assay with OVCAR-4 ovarian, 28%; in the assay on SK-OV-3 ovarian it was 79.3%. Moreover, the growth with IGROV1 ovarian was 62.8%; in the assay with OVCAR-3 ovarian, 7.21% (active); in the assay with HS 578T breast, 46%; with NCI/ADR-RES ovarian, 71.2%; in the assay with T-47D breast, 59.9%; in the assay with BT-549 breast, 54.6%. Moreover, the growth with MDA-MB-435 melanoma is 77.1%; in the assay with SW-620 colon it was 104%; with MCF7 breast, 54.5%; in the assay with HCT-116 colon, 67.1%; in the assay with HCC-2998 colon, 94.2%; in the assay with KM12 colon it was 56.1%.

For the compound `CCN(CC)CCCNc1cc(OC)cc2cccnc12`, the growth in the assay with SR leukemia was 100%; in the assay with RPMI-8226 leukemia, 97.4%; with OVCAR-8 ovarian, 101%; in the assay on OVCAR-5 ovarian it was 117%; in the assay on OVCAR-4 ovarian, 51.4%; in the assay with SK-OV-3 ovarian, 112%. Besides, the growth is 106% in the assay on IGROV1 ovarian; 79.2% with OVCAR-3 ovarian; 109% in the assay with HS 578T breast; 108% in the assay with NCI/ADR-RES ovarian; 93.3% with T-47D breast; 112% with BT-549 breast. For the same compound, the growth was 115% in the assay on MDA-MB-435 melanoma; 101% with SW-620 colon; 100% in the assay with HCT-116 colon; 111% in the assay with HCC-2998 colon; 96.9% in the assay on KM12 colon.

In the case of `CC(C)(C)n1cc(-c2ccnc(NCCNS(=O)(=O)c3cccc4ccccc34)c2)c(-c2cccc(O)c2)n1`, the growth in the assay on SR leukemia was 30.1%; in the assay on RPMI-8226 leukemia it was 27.4%; in the assay on OVCAR-8 ovarian it was 65.9%; in the assay with OVCAR-5 ovarian it was 84.4%; in the assay with OVCAR-4 ovarian, 80.1%; with SK-OV-3 ovarian, 81.9%. In addition, the growth in the assay on IGROV1 ovarian is 87%; in the assay on OVCAR-3 ovarian it was 91%; in the assay on HS 578T breast, 84.6%; in the assay with NCI/ADR-RES ovarian it was 77%; in the assay with T-47D breast, 31.4%; in the assay with BT-549 breast, 60.5%. Besides, the growth was 78.6% in the assay on MDA-MB-435 melanoma; 35.8% with SW-620 colon; 49.4% with MCF7 breast; 46.5% in the assay with HCT-116 colon; 66.3% with HCC-2998 colon; 57.5% with KM12 colon.

As for `C=C(CNCCO)[C@@H]1CC[C@]2(CO)CC[C@]3(C)[C@H](CC[C@@H]4[C@@]5(C)CCC(NCCO)C(C)(C)[C@@H]5CC[C@]43C)[C@@H]12` (stereo not given in full), the growth was -22.9% (active) in the assay with SR leukemia; 36.8% with RPMI-8226 leukemia; 75.8% with OVCAR-8 ovarian; 90.6% in the assay on OVCAR-5 ovarian; 77.1% with OVCAR-4 ovarian; 94.6% in the assay on SK-OV-3 ovarian. The growth with IGROV1 ovarian is 80.4%; in the assay with OVCAR-3 ovarian, 80%; with HS 578T breast it was 78.2%; in the assay with NCI/ADR-RES ovarian, 95%; in the assay with T-47D breast, 84.4%; with BT-549 breast it was 78.9%. Further, the growth with MDA-MB-435 melanoma was 70.2%; in the assay on SW-620 colon it was 73.8%; in the assay on HCT-116 colon it was 44.3%; in the assay on HCC-2998 colon, 71.7%; with KM12 colon, 63.4%.

Regarding `CCN1CCN(c2nc(NNC(=O)c3ccc(OC)cc3)nc(N3CCN(C(c4ccccc4)c4ccccc4)CC3)n2)CC1`, the growth with SR leukemia is -8.03% (active); with RPMI-8226 leukemia it was 12.3%; with OVCAR-8 ovarian, 63.1%; in the assay with OVCAR-5 ovarian, 106%; with OVCAR-4 ovarian, 49.1%; in the assay with SK-OV-3 ovarian it was 48.3%. Moreover, the growth was 72.3% in the assay on IGROV1 ovarian; 11.7% in the assay with OVCAR-3 ovarian; 46.2% in the assay with HS 578T breast; 73.4% with NCI/ADR-RES ovarian; 43.4% in the assay with T-47D breast; 81.1% in the assay on BT-549 breast. Moreover, the growth is 18.3% in the assay on MDA-MB-435 melanoma; 32.4% in the assay with SW-620 colon; 20.8% in the assay on HCT-116 colon; 21.3% with HCC-2998 colon; 36.9% with KM12 colon.

Regarding `CC(=O)c1c(/C=C/c2ccc(C)cc2)c2ccccc2[nH]c1=O`, the growth with SR leukemia is 99.5%; with RPMI-8226 leukemia it was 91.5%; in the assay on OVCAR-8 ovarian, 86.8%; with OVCAR-5 ovarian, 100%; in the assay on OVCAR-4 ovarian, 88.9%; in the assay on SK-OV-3 ovarian, 90.2%. Moreover, the growth in the assay with IGROV1 ovarian was 57.4%; in the assay with OVCAR-3 ovarian it was 92.5%; in the assay on HS 578T breast, 85.9%; with NCI/ADR-RES ovarian it was 85.8%; in the assay with T-47D breast it was 85.7%; in the assay on BT-549 breast it was 95.1%. Moreover, the growth was 96.1% in the assay on MDA-MB-435 melanoma; 95.1% with SW-620 colon; 88.7% in the assay with MCF7 breast; 91.7% in the assay with HCT-116 colon; 96.5% with HCC-2998 colon; 100% in the assay with KM12 colon.

As to `Cn1cc(-c2csc(-c3cn(CCO)c4ccc(F)cc34)n2)c2cccnc21`, the growth is 20.7% in the assay with SR leukemia; 62.6% in the assay with RPMI-8226 leukemia; 75.9% in the assay with OVCAR-8 ovarian; 65.6% in the assay on OVCAR-5 ovarian; 36% with OVCAR-4 ovarian; 73% with SK-OV-3 ovarian. Moreover, the growth in the assay on IGROV1 ovarian is 51.9%; with OVCAR-3 ovarian, 49.7%; in the assay with HS 578T breast it was 79.8%; with NCI/ADR-RES ovarian it was 45.5%; with T-47D breast it was 9.75% (active); with BT-549 breast it was 52.8%. The growth in the assay on MDA-MB-435 melanoma was 1.7% (active); in the assay with SW-620 colon, 29.8%; with MCF7 breast it was 34.9%; with HCT-116 colon, 35.8%; in the assay on HCC-2998 colon it was 64.1%; in the assay on KM12 colon, 30.6%.
